Screening results as filed in PubChem.
Shown is part of a subset that was picked to be rich in hits.
Shiga inhibitor: inhibitors of Shiga toxin in Vero cells | Vero cells, Shiga toxin protein synthesis inhibition reporter | inhibition, % at 38.7 µM | 290,000 tested, 9.2% active | AID 2315; in the data active = inhibition mostly above about 28%, no sharp cut-off; inactive = mostly below about 43%; also: 0% is about no effect
Tb PYK inh: blocks Trypanosoma brucei pyruvate kinase | 410,000 tested, 0.12% active | Potency, µM (titrated, usually from 76.8 µM), without a hit: at the highest dose activity, negative = inhibition, most hits filed as inhibitors | TbPYK enzyme, Kinase-Glo Plus ATP luminescence, 45 min | Q57TT1 | AID 624173; also: potency is read from the fitted curve at half-maximal effect; % is scaled to controls: 0 for no effect and ±100 for the full control effect; nearly all actives have a fitted effect of over 50% in size
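Screened from lowest to highest concentration, compounds were pinned into TbPYK/substrate mixtures, and ADP (130 uM final) was added. Plates sat at room temperature for 45 min prior to Kinase-Glo Plus detection by luminescence.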
CHX counter-1: affects cycloheximide protein synthesis inhibition readout, counter-screen; cell reporter, cycloheximide protein synthesis inhibition counterscreen; max response, %; 300,000 tested, 12% active; in the data active = max response mostly above about 13%, no sharp cut-off; inactive = mostly below about 14%; also: read at 38.3 µM for the half of the compounds with a filed dose; 0% is about no effect
LmPK inh: blocks Leishmania mexicana pyruvate kinase activity | Q27686 | Potency, µM (top dose mostly 57.5 µM), for the others: at the highest dose activity change, negative = inhibition, actives largely listed as inhibitors | 290,000 tested, 0.37% active | AID 1721 | purified LmPK, Kinase-Glo ATP luminescence, 1 h; also: potency is read from the fitted curve at half-maximal effect; % is scaled to controls: 0 for no effect and ±100 for the full control effect
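Screened at intermediate enzyme activity to detect both inhibitors and activators: LmPK at 0.1 nM, with a 0.5 nM enzyme column as activation reference. PEP 0.5 mM, ADP 0.1 mM; ATP detected by luminescence after 1 h.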
FBPA Giardia inh: blocks Giardia fructose-bisphosphate aldolase activity. Potency, µM (doses to about 59.6 µM), without a hit: at the highest dose activity, negative = inhibition, actives largely listed as inhibitors. AID 2451. 290,000 tested, 0.71% active. A8B2U2. purified Giardia FBPA; also: potency is read from the fitted curve at half-maximal effect; % is scaled to controls: 0 for no effect and ±100 for the full control effect; nearly all actives have a fitted effect of over 55% in size
Target sequence (A8B2U2 whole entry, looked up): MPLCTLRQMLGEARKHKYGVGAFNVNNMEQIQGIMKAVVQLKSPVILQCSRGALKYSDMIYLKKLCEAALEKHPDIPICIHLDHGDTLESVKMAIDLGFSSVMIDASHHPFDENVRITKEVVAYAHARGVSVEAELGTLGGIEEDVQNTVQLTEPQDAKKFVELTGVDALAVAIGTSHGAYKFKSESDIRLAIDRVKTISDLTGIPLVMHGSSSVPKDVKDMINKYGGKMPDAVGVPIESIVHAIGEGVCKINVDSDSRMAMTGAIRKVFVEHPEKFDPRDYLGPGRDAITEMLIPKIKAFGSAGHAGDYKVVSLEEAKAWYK
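Giardia FBPA (40 nM reagent) was preincubated 10 min at RT with compound (up to 57.5 uM final), then substrate plus GAPDH/TPI/NAD/arsenate coupling system with diaphorase/resazurin was added; resorufin fluorescence (525/598 nm) was read after 20 min.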
RE007 growth inh: less growth of the S. pombe RE007 Vpr strain | S. pombe RE007 Vpr strain, BacTiter-Glo ATP luminescence, 24 h | Potency, µM (highest dose often 92.2 µM), for inactives: at the top dose activity change, negative = less growth, most hits filed as inhibitors | 360,000 tested, 0.21% active | AID 651644; active = well fitted falling curve with a large enough effect; inconclusive = small, poorly fitted or top-dose-only effect; inactive = no such curve, though single readings can be large or run the other way; also: potency is read from the fitted curve at half-maximal effect; % is scaled to controls: 0 for no effect and ±100 for the full control effect; nearly all actives have a fitted effect of over 50% in size
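Fission yeast RE007 carrying one integrated HIV-1 vpr copy, seeded at OD 0.01 in PMG+AL medium with 23 nL pinned compound. Grown 24 h at 30 degrees; viability read by BacTiter-Glo luminescence after 5 min.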
CHX counter-2: counter-screen for Shiga toxin inhibitors: cycloheximide protein synthesis block | Potency, µM (series often up to 38.3 µM), for inactives: at the highest dose activity (activation), hits mostly activators | shares compounds with Shiga inhibitor | 510 tested, 3% active | AID 2318 | Cycloheximide counterscreen, protein synthesis reporter, Shiga toxin assay; calls by dose curve; also: potency is read from the fitted curve at half-maximal effect; 0% is about no effect
Numbers without * were called inactive; ? = inconclusive; · = no result shown. Unless noted, calls follow the shape of the dose curve; as a rule, active = well fitted curve in the direction sought with a large enough effect; inconclusive = small, poorly fitted or top-dose-only effect, or another doubt; inactive = no such curve, though single readings can be large; an effect the other way counts as inactive or inconclusive.

SMILES	Shiga inhibitor	Tb PYK inh	CHX counter-1	LmPK inh	FBPA Giardia inh	RE007 growth inh	CHX counter-2
Cc1ccc2nc(-c3ccccc3)cc(C(=O)NCC3CCCO3)c2c1 (configuration not stated)	40*	-6%	10	4%	-6%	-12%	1%
O=C(c1cccc(F)c1)N1CCC2(CCCN(c3ccc(-c4ccccc4)cc3)C2)CC1	·	19%	·	·	-10%	·	·
COc1ccc(N/C=C(\C#N)c2nc3ccccc3n2C)c(OC)c1	81*	5%	-2	0%	3%	-23%	?
Nc1nnc(SCc2ccc(F)cc2)s1	16	?	11	-3%	2%	7%	·
COc1ccc(C(=O)N2CCC3(CCCN(C(=O)Nc4cccc(F)c4)C3)CC2)cc1	·	-2%	·	·	1%	·	·
O=C(Nc1ccc2oc(-c3ccccc3)nc2c1)c1ccc2c(c1)OCCO2	43*	17%	15	-1%	-11%	-1%	?
CCOc1ccc(NC(=O)Cn2c(=O)cc(C)c3c(C)nn(-c4ccc(CC)cc4)c32)cc1	·	5%	·	·	·	·	·
O=C(O)c1ccn(Cn2cnc3ccccc32)n1	27*	-4%	7	2%	-7%	-1%	-1%
COc1ccccc1-c1nc2ccccc2nc1-c1ccccc1OC	-10	3%	-3	5%	2%	0%	·
CC(=O)c1ccc(OCc2cc(C(=O)N3CCN(C4CCCC4)C(=O)C3)no2)cc1	·	-8%	·	·	·	1%	·
Cc1cc(C(=O)N/N=C/c2cn[nH]c2-c2ccccc2)cs1	15	15%	9	4%	4%	6%	·
CN(Cc1ccccc1)C(C(=O)NC1CCCCC1)c1ccc(Cl)cc1 (configuration not stated)	·	3%	·	·	·	·	·
O=C(c1ccco1)N1CCN(CCCCOc2cccc3ccccc23)CC1	37*	0%	7	6%	-18%	8%	0%
COc1ccc(NC(=O)c2cccnc2Nc2ccc(OC)cc2)cc1	42*	-4%	5	-2%	0%	-8%	1%
O=c1c(-c2ccco2)nc2ccccc2n1C(c1ccccn1)c1nc2ccccc2[nH]1 (configuration not stated)	·	·	·	·	·	-17%	·
NS(=O)(=O)c1ccc(CCNC(=O)c2ccc(NC3=NC4CS(=O)(=O)CC4S3)cc2)cc1 (configuration not stated)	114*	-6%	-4	-2%	-25%	6%	-1%
CCc1ccccc1NC(=O)C1CCCN(c2cnccn2)C1 (configuration not stated)	·	2%	·	·	·	·	·
COc1ccccc1Cn1c(=S)[nH]c2ccc(F)cc2c1=O	19	-6%	-3	5%	11%	1%	·
CCCn1c(C)cc(/C=C(\C#N)C(=O)OCC(=O)Nc2ccc(OC)c(Cl)c2)c1C	61*	5%	12	0%	-1%	·	4%
O=C(/C=C/c1cn(CC(O)CN2CCCCC2)c2ccccc12)c1cccs1 (configuration not stated)	32*	-5%	5	0%	3%	-8%	3%
O=C(CN1C(=O)CN=C(c2ccccc2)c2ccccc21)NCc1ccco1	44*	-2%	7	13%	22%	12%	-2%
CCC(=O)N1CCc2cc(S(=O)(=O)NC(C(=O)N3CCN(c4ccc(F)cc4)CC3)C(C)C)ccc21 (configuration not stated)	17*	4%	-3	0%	26%	-15%	-3%
C=CCNc1sc(C(=O)c2ccccc2)c(N)c1-c1nc2ccccc2s1	73*	?	13	1%	1%	?	?
COCCCn1c(SCC(=O)OC2CCCCC2)nnc1-c1cccs1	86*	1%	-1	12%	-1%	-2%	-2%
